Structures are written as SMILES. Records with an inconclusive call do not appear. The source made the active and inactive calls. Unless noted, calls come from the whole dose curve; as a rule, active = well fitted curve in the direction sought with a large enough effect; inconclusive = small, poorly fitted or top-dose-only effect, or another doubt; inactive = no such curve, though single readings can be large; an effect the other way counts as inactive or inconclusive.

The target of assay [1] is Lysosomal acid glucosylceramidase (Homo sapiens) (UniProt P04062). Put plainly: Glucocerebrosidase-p2 (AID 348; in the data active = potency below about 10 µM; note: potency is the fitted concentration of half-maximal effect). Particulars: purified GBA, blue fluorogenic substrate, 40 min. The gist of the method:
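Compounds titrated from 0.6 nM upwards against 0.2 nM enzyme in pH 5.9 citric acid/KH2PO4, taurocholate, tween-20; blue fluorogenic substrate 80 uM, 40 min room temperature, stopped and read Ex 365/Em 440 for AC50.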

A short description of assay [2]: AP1 Signaling Pathway (AID 357; active = well fitted curve in either direction with a large enough effect, not every such curve was filed as active;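 note: ME-180 reporter cells stimulated with EGF at its EC50 level; % is set by controls: 0 for no effect and ±100 for the full control effect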). The note with it: ME-180 AP-1-bla reporter, EGF-induced, beta-lactamase ratio, 5 h; at 7.69 µM (top of the series) unless noted. The gist of the method:
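Modulation of EGF-driven AP-1 transcription was assessed with a beta-lactamase reporter in ME-180 cells. Compound and EC50 EGF were co-incubated 5 hours at 37 °C before 2.5-hour CCF4 loading at room temperature and dual-emission reading.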

The target of assay [3] is Cytochrome P450 1A2 (Homo sapiens) (UniProt P05177). The experiment in a line: p450-cyp1a2 (AID 410; calls by dose curve; note: potency is the fitted concentration of half-maximal effect). Particulars: recombinant CYP1A2, luciferin-ME demethylation, luminescence; series mostly up to 57 µM. The method, boiled down: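 Inhibition was calculated relative to 57 uM furafylline (full inhibition). The reaction used human CYP1A2 at 20nM with Luciferin-ME at its Km, 100uM, driven by an NADPH-regenerating system for 60 min at room temperature.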

Assay [4] can be described thus: NFAT Signaling Pathway (AID 444; active = well fitted curve in either direction with a large enough effect, not every such curve was filed as active;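 note: carbachol stimulus at about its EC50 of 1 µM final; % is set by controls: 0 for no effect and ±100 for the full control effect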). Particulars: Jurkat NFAT-bla M1, carbachol, beta-lactamase ratio, 5 h; at 7.69 µM (top of the series) unless noted. The method, boiled down: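 Read-out: CCF4 FRET ratio (460 nm/530 nm) after 1 h RT dye loading, used for %activity and AC50 from titration series. Cells: Jurkat NFAT-β-lactamase/M1 line, treated with compound plus 1 uM carbachol for 5 h, 37 °C.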

Assay [5] concerns the target Glucocorticoid receptor (Homo sapiens) (UniProt P04150). Put plainly: GR-GFP Redistribution (AID 450;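 active = compounds whose dose series gives a full or clear partial fitted curve of increased nuclear translocation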; note: potency is the fitted concentration of half-maximal effect). The note with it: U2OS GR-GFP nuclear translocation, laser cytometry, 2 h.
For assay [6] the target is unchanged. The experiment in a line: GR-EFC Redistribution (AID 451; calls by dose curve; note: potency is the fitted concentration of half-maximal effect). Particulars: CHO-K1 GR-EFC translocation, beta-gal luminescence, 2 h. The gist of the method: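 Translocation of GR-ED fusion to nuclear EA restores b-gal, read by luminescence after 1 h room-temperature detection. Engineered CHO-K1 biosensor cells, 1,000/well, exposed 2 h at 37 C to titrations up to 46 uM final.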

In assay [7] the target is Cytochrome P450 3A4 (Homo sapiens) (UniProt P08684). Put plainly: qHTS Assay for Activators of Cytochrome P450 3A4 (AID 885). Note: nearly all actives have a fitted effect of over 65% in size. The note with it: recombinant CYP3A4, Luciferin-PPXE luminescence, 60 min; series mostly up to 57.1 µM. The method, boiled down: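 Human CYP3A4 (20 nM) with Luciferin-PPXE at 25 uM (its KM) in 200 mM KPO4; 10 min compound preincubation, then NADPH regeneration and 60 min reaction at RT. Luciferin read by luminescence; normalized to 57 uM ketoconazole full inhibition.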

Assay [8] can be described thus: qHTS Assay for Lipid Storage Modulators (AID 1519; calls by dose curve). The note with it: Drosophila S3 cells, BODIPY lipid droplet/cell ratio, laser cytometry, cells loaded with oleic acid; for activity change, negative = inhibition: at 57.5 µM (top of the series). The gist of the method: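 Cells seeded at 5,000 per well were treated with compounds over a concentration series and loaded with oleic acid (400 uM, as added). Lipid droplet fluorescence (488 nm excitation, 500-530 nm channel) was read by laser-scanning cytometry and normalized to 20 uM Triacsin C.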

In assay [9] the target is Dual specificity protein kinase CLK4 (Homo sapiens) (UniProt Q9HAZ1). The experiment in a line: qHTS Assay for Inhibitors of CDC-like Kinase 4 (Kinase-Glo Assay) (AID 1770). Note: nearly all actives have a fitted effect of over 65% in size. Note: potency is the fitted concentration of half-maximal effect. Particulars: recombinant Clk4, Kinase-Glo ATP depletion luminescence; series mostly up to 66.7 µM. The gist of the method: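 Luminescent ATP-depletion read-out (Kinase-Glo) after 4.5 h room-temperature reaction of Clk4 (25 nM final) with RS peptide (100 uM) and ATP (1 uM), pH 7.5 Tris buffer with MgCl2 and DTT.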

Assay [10] has the same target. Put plainly: qHTS Assay for Inhibitors of CDC-like Kinase 4 (ADP-FP Assay) (AID 1795).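 Note: recombinant human CLK4 phosphorylating RS repeat peptide at 1 µM ATP; % is set by controls: 0 for no effect and ±100 for the full control effect; nearly all actives have a fitted effect of over 60% in size.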 The note with it: Transcreener ADP fluorescence polarization; series mostly up to 50 µM. The gist of the method: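 Kinase activity was measured as ADP production using Transcreener orange tracer (4 nM) and ADP antibody (1 ug/mL) fluorescence polarization, with ADP calculated from a calibration curve. The 1 h reaction contained 6.25 nM Clk4, 1 uM ATP and 100 uM RS peptide at pH 7.5 with Mg2+.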

Assay [11] can be described thus: Primary qHTS for small molecule stabilizers of the endoplasmic reticulum resident proteome: Secreted ER Calcium Modulated Protein (SERCaMP) assay (AID 1508630). Note: % is set by controls: 0 for no effect and ±100 for the full control effect. The note with it: SH-SY5Y GLuc-SERCaMP (Gaussia luciferase released on ER calcium loss) secretion, thapsigargin, luminescence; series mostly up to 38.4 µM. The gist of the method:
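GLuc-SERCaMP-expressing SH-SY5Y cells, pretreated 16 h with compound, are challenged with thapsigargin to empty ER calcium stores; after 4 h, coelenterazine is added directly to the medium and luminescence is imaged.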

A short description of assay [12]: Stat Signaling Pathway (AID 446; active = well fitted curve in either direction with a large enough effect, not every such curve was filed as active;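 note: ME-180 cervical cancer cells given 40 pM IL-6 alongside compound; SIE-controlled beta-lactamase reporter measured as 460/530 nm FRET emission ratio; % is set by controls: 0 for no effect and ±100 for the full control effect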). The note with it: ME-180 (cervical carcinoma) SIE beta-lactamase reporter, IL-6 stimulated, 5 h; at 7.69 µM (top of the series) unless noted. The method, boiled down:
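ME-180 cells carrying a SIE-driven beta-lactamase reporter are stimulated with 40 pM IL-6 for 5 h at 37C in the presence of compound. The 460/530 nm FRET substrate ratio is read after 2.5 h at RT. Data are normalised to 300 pM IL-6 and to 125 nM JAK inhibitor controls.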

Assay [13] concerns the target Mitogen-activated protein kinase 10 (Mus musculus) (UniProt Q61831). The experiment in a line: JNK3 AlphaScreen Assay (AID 530; active = well fitted curve in either direction with a large enough effect, not every such curve was filed as active). Particulars: JNK3 lysate, c-Jun phosphorylation; series mostly up to 57.1 µM. The gist of the method: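 Room-temperature AlphaScreen kinase assay; pre-activated HepG2 lysate as JNK3 source, biotin-GST-cJun(1-79) substrate, 10 uM ATP, compound 15 min preincubation.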

The target in assay [14] is Cytochrome P450 2C19 (Homo sapiens) (UniProt P33261). The experiment in a line: qHTS Assay for Inhibitors and Substrates of Cytochrome P450 2C19 (AID 899). Note: potency is the fitted concentration of half-maximal effect; nearly all actives have a fitted effect of over 60% in size. The note with it: recombinant CYP2C19, luciferin-H EGE luminescence; series mostly up to 57.1 µM. The method, boiled down: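 Luminescence readout of luciferin formed from 10uM Luciferin-H EGE (KM level) by 5 nM CYP2C19 in 50mM KPO4. 60 min NADPH-driven reaction at 37C after 10 min compound preincubation; data scaled to 57uM ketoconazole inhibition.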

Assay [15] addresses Ubiquitin carboxyl-terminal hydrolase 1 (Homo sapiens) (UniProt O94782). The experiment in a line: Inhibitors of USP1/UAF1: Pilot qHTS (AID 504865).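 Note: rhodamine fluorescence freed from ubiquitin-rhodamine substrate followed over time; top concentration of the series differs between compounds; % is set by controls: 0 for no effect and ±100 for the full control effect; nearly all actives have a fitted effect of over 35% in size.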 Particulars: purified USP1/UAF1, Ub-rhodamine cleavage fluorescence; series mostly up to 54.9 µM. The gist of the method: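 Deubiquitinase activity followed as kinetic rhodamine fluorescence release from 150 nM Ub-Rho. 1 nM USP1/UAF1 with compound, after 15 min room-temperature preincubation, in HEPES pH 7.8 buffer containing TCEP, EDTA, BSA and Tween-20.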

Assay [16] has as its target 3',5'-cyclic-AMP phosphodiesterase 4B (Homo sapiens) (UniProt Q07343). The experiment in a line: qHTS Assay for Inhibitors of PDE-IV (AID 607; active = well fitted activation curve with a large enough effect in the main read-out, with a control signal flat, not every such curve was filed as active; note: % of control where 0% means no effect). The note with it: HEK293 ACTOne CNG channel cells, membrane potential fluorescence; series mostly up to 22.9 µM. The method, boiled down: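 HEK293 ACTOne cells with CNG channel (1000/well), endogenous PDE4; membrane potential dye, compounds up to 22.9 uM final. Fluorescence Ex 535/Em 590; RO 20-1724 (100 uM final) as reference.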

The target in assay [17] is Cytochrome P450 3A4 (Homo sapiens) (UniProt P08684). Put plainly: qHTS Assay for Inhibitors and Substrates of Cytochrome P450 3A4 (AID 884). Note: potency is the fitted concentration of half-maximal effect; nearly all actives have a fitted effect of over 50% in size. The note with it: recombinant CYP3A4, Luciferin-PPXE luminescence; series mostly up to 57.1 µM. The gist of the method:
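20 nM human CYP3A4 with 25 uM Luciferin-PPXE (at KM) in 200 mM KPO4, preincubated 10 min with compound; NADPH regeneration started a 60 min RT reaction. Luciferin detected by luminescence, normalized to 57 uM ketoconazole as full inhibition.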

The mark [18] stands for this setting: measured here: cell count channel max response.
Setting [19] is: measured here: lipid channel max response.

Chain of Ubiquitin carboxyl-terminal hydrolase 1 (Homo sapiens) (O94782 whole entry, looked up): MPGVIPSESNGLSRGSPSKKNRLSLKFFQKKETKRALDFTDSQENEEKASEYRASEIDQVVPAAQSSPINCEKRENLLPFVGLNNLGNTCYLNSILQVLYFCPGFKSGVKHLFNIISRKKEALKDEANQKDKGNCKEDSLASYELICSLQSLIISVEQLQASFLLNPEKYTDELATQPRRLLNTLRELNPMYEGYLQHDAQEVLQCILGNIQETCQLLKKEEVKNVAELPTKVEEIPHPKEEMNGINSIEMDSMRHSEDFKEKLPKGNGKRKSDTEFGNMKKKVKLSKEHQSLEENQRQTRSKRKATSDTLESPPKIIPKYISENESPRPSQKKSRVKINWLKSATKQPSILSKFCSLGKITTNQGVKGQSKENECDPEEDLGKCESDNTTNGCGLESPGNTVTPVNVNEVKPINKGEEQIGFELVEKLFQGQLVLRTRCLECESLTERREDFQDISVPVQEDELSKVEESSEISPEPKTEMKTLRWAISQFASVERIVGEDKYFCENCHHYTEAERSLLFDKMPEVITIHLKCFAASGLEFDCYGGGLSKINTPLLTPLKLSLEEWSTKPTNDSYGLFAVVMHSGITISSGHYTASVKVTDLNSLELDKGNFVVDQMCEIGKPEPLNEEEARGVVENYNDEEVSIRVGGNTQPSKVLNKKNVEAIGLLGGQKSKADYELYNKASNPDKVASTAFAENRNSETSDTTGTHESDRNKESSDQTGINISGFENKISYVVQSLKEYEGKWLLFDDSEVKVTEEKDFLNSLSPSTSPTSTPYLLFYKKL
Chain of Cytochrome P450 3A4 (Homo sapiens) (P08684 whole entry, looked up): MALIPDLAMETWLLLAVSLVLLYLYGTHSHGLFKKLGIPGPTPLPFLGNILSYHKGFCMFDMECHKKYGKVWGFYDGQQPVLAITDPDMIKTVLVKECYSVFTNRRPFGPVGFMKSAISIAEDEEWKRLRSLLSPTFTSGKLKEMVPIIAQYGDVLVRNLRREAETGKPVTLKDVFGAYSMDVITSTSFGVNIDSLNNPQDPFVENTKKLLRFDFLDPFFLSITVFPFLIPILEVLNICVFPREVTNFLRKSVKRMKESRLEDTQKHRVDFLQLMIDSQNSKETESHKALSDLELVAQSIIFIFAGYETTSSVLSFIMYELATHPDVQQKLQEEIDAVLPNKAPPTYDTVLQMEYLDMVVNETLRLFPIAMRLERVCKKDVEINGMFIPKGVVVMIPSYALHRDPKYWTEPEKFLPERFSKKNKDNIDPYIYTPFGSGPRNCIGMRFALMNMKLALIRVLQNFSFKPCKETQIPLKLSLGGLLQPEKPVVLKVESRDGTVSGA
Chain of Lysosomal acid glucosylceramidase (Homo sapiens) (P04062 whole entry, looked up): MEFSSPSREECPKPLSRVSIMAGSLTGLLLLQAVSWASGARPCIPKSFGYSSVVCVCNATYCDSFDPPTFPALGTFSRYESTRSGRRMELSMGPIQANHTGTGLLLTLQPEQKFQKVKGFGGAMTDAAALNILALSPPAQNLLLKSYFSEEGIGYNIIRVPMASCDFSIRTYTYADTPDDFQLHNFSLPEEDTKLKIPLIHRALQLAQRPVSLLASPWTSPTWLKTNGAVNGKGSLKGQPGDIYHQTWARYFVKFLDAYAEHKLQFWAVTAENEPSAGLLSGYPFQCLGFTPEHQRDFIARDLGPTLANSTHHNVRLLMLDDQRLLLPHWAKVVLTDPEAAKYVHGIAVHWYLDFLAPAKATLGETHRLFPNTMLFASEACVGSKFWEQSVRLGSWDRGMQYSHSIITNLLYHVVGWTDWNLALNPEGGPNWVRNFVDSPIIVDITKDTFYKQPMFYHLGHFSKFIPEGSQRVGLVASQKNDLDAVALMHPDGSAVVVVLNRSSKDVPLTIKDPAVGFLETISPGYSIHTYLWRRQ
Chain of Cytochrome P450 1A2 (Homo sapiens) (P05177 whole entry, looked up): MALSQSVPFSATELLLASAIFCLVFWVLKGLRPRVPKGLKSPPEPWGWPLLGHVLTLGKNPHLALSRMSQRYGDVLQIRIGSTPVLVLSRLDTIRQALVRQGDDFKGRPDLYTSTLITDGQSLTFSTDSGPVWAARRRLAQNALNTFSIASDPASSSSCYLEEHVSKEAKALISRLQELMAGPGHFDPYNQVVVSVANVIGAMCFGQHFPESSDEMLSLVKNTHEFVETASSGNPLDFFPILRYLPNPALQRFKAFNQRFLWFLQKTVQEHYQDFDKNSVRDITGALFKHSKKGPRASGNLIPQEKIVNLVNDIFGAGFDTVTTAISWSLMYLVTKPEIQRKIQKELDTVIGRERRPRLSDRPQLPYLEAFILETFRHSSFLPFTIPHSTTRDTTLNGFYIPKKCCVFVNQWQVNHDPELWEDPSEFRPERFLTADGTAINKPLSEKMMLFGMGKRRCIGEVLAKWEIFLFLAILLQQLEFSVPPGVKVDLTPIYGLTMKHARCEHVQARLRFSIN
Chain of Glucocorticoid receptor (Homo sapiens) (P04150 whole entry, looked up, the tested form may be a part): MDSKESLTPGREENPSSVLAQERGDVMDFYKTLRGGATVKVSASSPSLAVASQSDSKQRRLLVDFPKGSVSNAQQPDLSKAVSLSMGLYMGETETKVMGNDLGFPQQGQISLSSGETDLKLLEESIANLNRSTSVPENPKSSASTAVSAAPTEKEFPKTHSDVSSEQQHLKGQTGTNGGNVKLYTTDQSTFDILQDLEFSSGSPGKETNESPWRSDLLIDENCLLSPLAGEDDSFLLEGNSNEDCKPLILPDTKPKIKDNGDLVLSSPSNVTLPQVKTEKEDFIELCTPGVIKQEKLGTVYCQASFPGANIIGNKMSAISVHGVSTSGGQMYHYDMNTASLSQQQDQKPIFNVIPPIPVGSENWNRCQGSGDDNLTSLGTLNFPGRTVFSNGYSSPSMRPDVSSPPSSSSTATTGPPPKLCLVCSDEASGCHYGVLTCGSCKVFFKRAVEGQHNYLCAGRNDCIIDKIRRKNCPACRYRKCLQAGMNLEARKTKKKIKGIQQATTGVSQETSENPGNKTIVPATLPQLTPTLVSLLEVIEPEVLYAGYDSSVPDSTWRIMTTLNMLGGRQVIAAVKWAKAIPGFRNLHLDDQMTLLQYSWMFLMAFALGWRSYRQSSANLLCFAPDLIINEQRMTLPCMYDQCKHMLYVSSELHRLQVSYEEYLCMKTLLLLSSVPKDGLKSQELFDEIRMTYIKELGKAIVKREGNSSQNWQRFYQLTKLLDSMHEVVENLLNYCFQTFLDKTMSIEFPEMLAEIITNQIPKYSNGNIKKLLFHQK
Chain of Dual specificity protein kinase CLK4 (Homo sapiens) (Q9HAZ1 whole entry, looked up): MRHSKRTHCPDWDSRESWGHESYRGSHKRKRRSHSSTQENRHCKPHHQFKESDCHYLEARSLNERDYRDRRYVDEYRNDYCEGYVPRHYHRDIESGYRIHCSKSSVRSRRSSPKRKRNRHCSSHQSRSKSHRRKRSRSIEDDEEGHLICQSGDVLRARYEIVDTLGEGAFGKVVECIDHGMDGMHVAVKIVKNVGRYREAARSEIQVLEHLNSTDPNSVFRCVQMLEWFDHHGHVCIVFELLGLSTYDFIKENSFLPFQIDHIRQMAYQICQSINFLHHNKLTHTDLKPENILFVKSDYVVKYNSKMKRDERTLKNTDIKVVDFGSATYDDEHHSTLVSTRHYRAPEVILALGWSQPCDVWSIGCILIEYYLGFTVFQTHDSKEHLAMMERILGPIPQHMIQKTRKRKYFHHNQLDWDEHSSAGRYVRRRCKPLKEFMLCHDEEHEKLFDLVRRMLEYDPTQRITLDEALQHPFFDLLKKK
Chain of Cytochrome P450 2C19 (Homo sapiens) (P33261 whole entry, looked up): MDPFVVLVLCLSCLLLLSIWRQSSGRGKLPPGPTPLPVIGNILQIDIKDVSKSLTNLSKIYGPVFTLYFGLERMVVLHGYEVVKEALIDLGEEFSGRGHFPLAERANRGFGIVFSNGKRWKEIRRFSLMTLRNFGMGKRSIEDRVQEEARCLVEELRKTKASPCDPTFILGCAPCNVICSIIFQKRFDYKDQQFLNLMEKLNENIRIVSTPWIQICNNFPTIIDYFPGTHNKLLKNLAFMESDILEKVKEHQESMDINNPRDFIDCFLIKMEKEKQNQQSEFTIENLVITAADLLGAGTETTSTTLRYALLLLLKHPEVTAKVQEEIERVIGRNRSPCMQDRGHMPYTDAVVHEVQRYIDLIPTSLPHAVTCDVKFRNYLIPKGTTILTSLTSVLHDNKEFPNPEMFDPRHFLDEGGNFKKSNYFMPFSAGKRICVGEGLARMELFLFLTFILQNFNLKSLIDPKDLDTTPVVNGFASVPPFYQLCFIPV
Chain of 3',5'-cyclic-AMP phosphodiesterase 4B (Homo sapiens) (Q07343 whole entry, looked up): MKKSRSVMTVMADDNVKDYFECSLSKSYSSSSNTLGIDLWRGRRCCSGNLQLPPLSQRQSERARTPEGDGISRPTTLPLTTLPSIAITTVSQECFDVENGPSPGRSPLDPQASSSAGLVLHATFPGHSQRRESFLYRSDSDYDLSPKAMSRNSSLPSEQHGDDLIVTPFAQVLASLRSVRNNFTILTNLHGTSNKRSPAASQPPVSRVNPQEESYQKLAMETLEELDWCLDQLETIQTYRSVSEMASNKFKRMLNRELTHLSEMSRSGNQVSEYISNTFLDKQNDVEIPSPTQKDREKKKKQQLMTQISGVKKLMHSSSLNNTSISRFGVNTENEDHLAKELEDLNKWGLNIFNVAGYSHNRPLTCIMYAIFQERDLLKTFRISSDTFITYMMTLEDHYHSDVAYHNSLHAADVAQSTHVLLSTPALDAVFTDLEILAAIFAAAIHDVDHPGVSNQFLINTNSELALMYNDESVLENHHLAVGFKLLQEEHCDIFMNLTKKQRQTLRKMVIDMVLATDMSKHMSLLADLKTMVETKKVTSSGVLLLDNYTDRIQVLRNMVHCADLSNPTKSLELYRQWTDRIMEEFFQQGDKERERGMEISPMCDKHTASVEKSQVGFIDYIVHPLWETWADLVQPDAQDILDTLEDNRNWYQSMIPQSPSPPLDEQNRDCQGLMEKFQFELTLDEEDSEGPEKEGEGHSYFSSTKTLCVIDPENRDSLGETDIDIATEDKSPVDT

With `O=c1c(-c2cccs2)nc2cnc(N3CCOCC3)nc2n1-c1ccccc1`, the Potency is > 11.4 µM (inactive) in assay [1], 5.01 µM (active) in assay [3], > 9.22 µM (inactive) in assay [5] and > 46 µM (inactive) in [6]. In addition, the activity change, negative = inhibition in assay [2] was 25.6% (inactive); in [4] it was 2.23% (inactive); in assay [8] it was -15.1% (inactive). Besides, the Potency entry in [7], in [9], in assay [10] and in [11] was “inactive” in each case. The max response was 13.7% in assay [8] (setting [18]) and -6.13% in assay [8] (setting [19]).

In the case of `COc1ccc(CNc2ccnc(-c3ccc4c(c3)OCO4)n2)c(OC)c1`, the Potency is > 11.4 µM (inactive) in [1]; 1.26 µM (active) in assay [3]; > 46 µM (inactive) in [5]; > 46 µM (inactive) in assay [6]; 2.51 µM (active) in [14]. Moreover, the activity change, negative = inhibition in assay [2] was -15% (inactive); in assay [4] it was -5.96% (inactive); in assay [8] it was 4.67% (inactive). Besides, in assay [12], the activity, negative = inhibition was -2.09% (inactive). Besides, in assay [13], the outcome was inactive. Besides, the Potency entry in [7], in assay [9], in assay [10], in [15] and in assay [11] was “inactive” throughout. In addition, the max response came to 13.5% in assay [8] (setting [18]) and 17.1% in [8] (setting [19]).

`CN(C)Cc1ccccc1-c1nc(N(C)C)c2ccccc2n1`: the Potency in [1] is > 11.4 µM (inactive); in [3], 1.26 µM (active); in assay [5] it was > 46 µM (inactive); in assay [6], > 46 µM (inactive). The activity change, negative = inhibition in assay [2] was 19.8% (inactive); in assay [4], 13.2% (inactive); in assay [8] it was -2.91% (inactive). Besides, the activity, negative = inhibition in [12] was 28.7% (inactive). Further, the molecule was called inactive in assay [13]. For the same molecule, the results for the max response in assay [8] (setting [18]) and in assay [8] (setting [19]) were 9.81% and 6.7%, respectively. Also, the Potency result in [9], in assay [10], in [15] and in assay [11] was “inactive” in each case.

Consider `CN(C)C(=O)c1ccc(-c2cncnc2NCCc2cnc[nH]2)cc1`, for which the Potency in assay [1] was > 11.4 µM (inactive); in assay [3] it was 12.6 µM (active); in [5], > 46 µM (inactive); in assay [17], 6.31 µM (active). The activity change, negative = inhibition is -9.74% (inactive) in assay [2], 18.2% (inactive) in [4] and 3.4% (inactive) in assay [8]. Moreover, in assay [12], the activity, negative = inhibition was -26.8% (inactive). In addition, in assay [13], the outcome was inactive. The Potency result in assay [16], in assay [7], in [9], in assay [10], in assay [15] and in [11] was “inactive” in each case. Besides, the results for the max response in [8] (setting [18]) and in assay [8] (setting [19]) were 29.1% and 30.3%, respectively.

Consider `COc1cccc(-c2cncnc2N(C)Cc2ccco2)c1`, for which the Potency in [1] was > 11.4 µM (inactive); in assay [3], 10 µM (active); in assay [5], > 46 µM (inactive); in assay [6] it was > 46 µM (inactive); in assay [17], 2.51 µM (active); in assay [14] it was 7.94 µM (active). Besides, the figures for the activity change, negative = inhibition in assay [2], in assay [4] and in assay [8] were -8.71% (inactive), -25.9% (inactive) and 6.72% (inactive), respectively. Moreover, the activity, negative = inhibition in assay [12] is 7.72% (inactive). Moreover, the outcome in assay [13] was inactive. Further, the Potency result in [16], in assay [9], in assay [10], in [15] and in assay [11] was “inactive” each time. The max response in [8] (setting [18]) came to 38%; in assay [8] (setting [19]), 41.1%.

As to `COc1ccc(CNc2ncnc3ccc(-c4cccnc4)cc23)c(OC)c1`, the Potency in assay [1] is > 11.4 µM (inactive); in [3] it was 0.398 µM (active); in assay [5] it was > 46 µM (inactive); in assay [6] it was > 46 µM (inactive); in [17], 1.26 µM (active); in assay [9], 14.1 µM (active). Also, the values for the activity change, negative = inhibition in [4] and in [8] were 29.9% (inactive) and -5.09% (inactive), respectively. Also, the activity, negative = inhibition in assay [12] is 2.05% (inactive). Further, the outcome in assay [13] was inactive. In addition, the Potency result in assay [7], in [15] and in assay [11] was “inactive” throughout. For the same molecule, the max response in [8] (setting [18]) is -15.1%; in assay [8] (setting [19]) it was -21.1%.

Source of the values: PubChem BioAssay (NCATS).
